Test results published in the OligoGym collection.

The sequences below were run against RNF122 (assay: pooled miR-30 sensor sort-seq; sequence = guide strand). Details: shRNA.
Note: reference of the scale not given here.

| Sequence | sensor-assay potency score (higher = more potent) |
| --- | --- |
| TTTCACCAGACACTTGCGGTGA | -0.949 |
| ATAATTGTAACTTCTTGGCATC | -0.737 |
| TAACTTCTTGGCATCACCTTTA | -0.252 |
| ATATCCGTATCGCTCACTCTGT | -0.868 |

These sequences were tested against RNF125 in the same assay as above. Details: shRNA.

| Sequence | sensor-assay potency score (higher = more potent) |
| --- | --- |
| TTGTTGTTCTTTAGACTGGTAG | -0.623 |
| TTGTTCTTTAGACTGGTAGCAA | -0.126 |
| TTATCTATGTACTTCTGACAAG | -1.25 |
| ATGTACTTCTGACAAGTCCGAA | -1.03 |
| TTATACTCTGATTTCATTCTTT | 0.204 |
| TAGTGGTCCATACTTATCTATG | -1.8 |
| TGTACTTCTGACAAGTCCGAAT | -0.85 |
| TACTTATCTATGTACTTCTGAC | -0.698 |
| TAGACTGGTAGCAATACAGGAA | -0.258 |
| TTCTTGTAGTGGTCCATACTTA | -0.891 |
| ATACTTATCTATGTACTTCTGA | 0.546 |
| TATCTATGTACTTCTGACAAGT | -0.831 |

What follows are sequences tested against RNF14 in the same assay as above. Details: shRNA.

| Sequence | sensor-assay potency score (higher = more potent) |
| --- | --- |
| TATCGTCGTCAACATCCACAGC | -0.981 |
| TCATCTTGTTACATCCGTCTAA | 0.00357 |
| AATATCGTCGTCAACATCCACA | -1.06 |
| TTTCTGAGAACCAATCTTGAGC | -0.733 |
| TTACTTTGTGTACTTGACGGAA | -0.835 |
| TTTGAGTTCTTCTCTAGCCACT | -1.03 |
| TTTATTAGCCTCATCCGCTTGC | 0.884 |
| TTCTTCTCTAGCCACTCCTTAC | -0.95 |
| TAAAACATGGTGAACCAGGGTC | 0.147 |
| TCTAAATTCATCTCCATCGTAA | 0.0572 |
| TATCTTGAAATTCTGTGGCAAA | -1.02 |
| ATGTCATCTTGTTACATCCGTC | -0.926 |

Each sequence was assayed against RNF157 in the same assay as above. Details: shRNA.

| Sequence | sensor-assay potency score (higher = more potent) |
| --- | --- |
| TTGTACTGCACAGTCTCCGACT | -0.593 |
| TACCATTCTGGAACTCTTCCGT | 0.188 |
| TTCAATTCCATAGATCTCCTGA | 0.823 |
| TTGTCTTTGGGAATGTAGCTGG | 0.177 |
| TACTTGTTTCTGTTTGAGGGGC | 0.142 |
| TTCCTCTTCATGCAGCACGGAA | -1.64 |
| TTTCGGATATTGACCAGGCTTC | -1.09 |
| TTCCTCAGCACATTTGACGAGC | -0.263 |
| TTGAGTCAAACTTCTCTCCTCC | 0.532 |
| TTGAGTTTGAGTCCCTGACTGC | -0.461 |
| TAAGGAAACACAACTGGTCTGT | 0.685 |
| TTGAGTCCCTGACTGCTGCTGT | 0.522 |
